Source: PubChem (several laboratories)
This is a sample that favours compounds with a hit; in the whole collection about 2% have one here.
VLA-4 inh – inhibition in a human VLA-4 binding assay; P13612; VLA-4 expressing cells, ligand binding flow cytometry; inhibition, % (about 7 µM as worked out from the volumes in the protocol); 330,000 compounds, 0.2% hits; in the data active = inhibition above about 50%
Exocytosis inh – blocks lytic granule exocytosis | TALL-104 LAMP-1 surface exposure, flow cytometry; cells stimulated with thapsigargin and PMA | inhibition, % at 10 µM | 360,000 compounds, 0.66% hits;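 active = inhibition above about 55%, limit read from the data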
PG9 binder – small molecules binding HIV-1 gp120 antibody PG9; TR-FRET gp120-PG9 antibody binding; inhibition, % at 6.7 µM; 360,000 compounds, 0.43% hits; in the data active = inhibition above about 8.5%
Rev-erbA mod – Rev-erb alpha (human) modulation; Rev-erbα–FITC-DNA binding, fluorescence polarization, 90 min; activity, % at 10 µM; 370,000 compounds, 0.79% hits;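 active = activity above about 14%, limit read from the data; passing the limit was not always enough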;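 note: 0% = DMSO wells with 35 nM protein and 100% = DMSO wells with 750 nM protein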
Target sequence (P20393 whole entry, looked up): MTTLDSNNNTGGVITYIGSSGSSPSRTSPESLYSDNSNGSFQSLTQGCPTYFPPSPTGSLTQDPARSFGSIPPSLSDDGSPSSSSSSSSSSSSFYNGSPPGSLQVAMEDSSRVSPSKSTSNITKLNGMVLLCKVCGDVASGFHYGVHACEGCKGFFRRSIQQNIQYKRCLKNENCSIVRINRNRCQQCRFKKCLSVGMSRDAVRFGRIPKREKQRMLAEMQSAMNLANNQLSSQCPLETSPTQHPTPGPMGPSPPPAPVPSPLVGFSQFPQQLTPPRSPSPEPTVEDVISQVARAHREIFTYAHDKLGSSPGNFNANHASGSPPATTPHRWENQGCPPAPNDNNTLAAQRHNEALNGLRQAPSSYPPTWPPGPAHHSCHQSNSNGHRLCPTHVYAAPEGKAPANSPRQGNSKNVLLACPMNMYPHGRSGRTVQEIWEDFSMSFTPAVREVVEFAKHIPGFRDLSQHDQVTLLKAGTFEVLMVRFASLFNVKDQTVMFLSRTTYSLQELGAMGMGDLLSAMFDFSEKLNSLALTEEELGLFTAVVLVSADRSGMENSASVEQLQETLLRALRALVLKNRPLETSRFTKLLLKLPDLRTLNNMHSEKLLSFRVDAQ
ABCB6 inh 2 – blocks the human ABCB6 transporter | Q9NP58 | K562-ABCB6 porphyrin accumulation, flow cytometry, 1 h; hits give low values | fluorescence ratio to DMSO, % at 10 µM | 360,000 compounds, 0.19% hits;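 active = fluorescence ratio to DMSO below 75%, the collection mean minus 3 SD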;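 note: signal is porphyrin accumulated inside mitochondria; 100% equals median channel fluorescence of DMSO control wells; lower ratio means ABCB6 inhibition with less porphyrin fluorescence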
ABCB6 inh CP1 – blocks the human ABCB6 transporter; K562-ABCB6 porphyrin accumulation, flow cytometry, 1 h; hits give low values; ratio response (% of DMSO), % at 10 µM; 700 tested, under 10 active; shares compounds with ABCB6 inh 2; AID 602430;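 active = repeat-averaged ratio response below 75% of DMSO, the collection mean minus 3 SD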;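 note: median porphyrin fluorescence at 575 nm with 488 nm excitation from mitochondria; lower ratio means less porphyrin signal so ABCB6 inhibition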
An asterisk follows results filed as active.

O=C(NN1C(=O)/C(=C/c2ccc(O)cc2)SC1=S)c1ccccc1O was read as VLA-4 inh -99.4, Exocytosis inh 10.5, PG9 binder -0.8, Rev-erbA mod 16.4 and ABCB6 inh 2 120.0.
Screening COc1cccc(CN(CC(=O)NCC2CCCO2)C(=O)CCC(=O)Nc2cc(C)on2)c1 (stereo not drawn) returned VLA-4 inh 13.8, Exocytosis inh -0.8, PG9 binder -0.3, Rev-erbA mod -2.7, ABCB6 inh 2 73.0* and ABCB6 inh CP1 102.0.
Screening C[C@@H]1CC2C3CCC4=CC(=O)C=C[C@]4(C)[C@@]3(F)[C@@H](O)C[C@]2(C)[C@H]1C(=O)CO (stereo partly drawn) returned Rev-erbA mod 0.6.
O=C(c1ccc([N+](=O)[O-])cc1)N1CCN(C(=O)c2ccco2)CC1 was read as VLA-4 inh 10.9, Exocytosis inh 22.0, PG9 binder -0.8, Rev-erbA mod 2.3 and ABCB6 inh 2 93.0.
`CN(C)c1ccc(N=Cc2ccco2)cc1` gave VLA-4 inh -15.7, Exocytosis inh 8.8 and ABCB6 inh 2 102.0.
`CCOC(=O)c1ccc(S(=O)(=O)Nc2cc(C(C)(C)C)no2)cc1` gave VLA-4 inh -11.7, Exocytosis inh 0.4, PG9 binder 1.8, Rev-erbA mod -2.1, ABCB6 inh 2 66.0* and ABCB6 inh CP1 99.0.
For COC(=O)[C@@H]1C[C@@]2(O)[C@H](O)[C@H](O)[C@H](O)C[C@H]2N1Cc1ccc(C(F)(F)F)cc1 the results were VLA-4 inh -5.8, Exocytosis inh -13.5, PG9 binder -0.2, Rev-erbA mod -3.5, ABCB6 inh 2 72.0* and ABCB6 inh CP1 100.0.
For COc1ccccc1C1CCN(Cc2c(C)[nH]c3ccccc23)CC1 the results were VLA-4 inh -99.6, Exocytosis inh 2.4, PG9 binder -3.5, Rev-erbA mod -1.8, ABCB6 inh 2 26.0* and ABCB6 inh CP1 102.0.
`Cc1nn(-c2ccccc2Cl)c(Cl)c1/C=N/Nc1nc2ccccc2s1` gave VLA-4 inh -9.6, Exocytosis inh 12.8, PG9 binder -3.2, Rev-erbA mod -4.5, ABCB6 inh 2 66.0* and ABCB6 inh CP1 95.0.
CCN(CC)C(=O)CSc1nc(O)c(Cc2ccccc2)c(=O)n1-c1ccccc1 was read as VLA-4 inh -38.1, Exocytosis inh -1.8, PG9 binder -3.7, Rev-erbA mod -2.2, ABCB6 inh 2 57.0* and ABCB6 inh CP1 100.0.
For COC(=O)C1=C(C)N(Cc2ccc(C(F)(F)F)cc2)C(=NCc2ccc(C(F)(F)F)cc2)NC1c1ccc(F)cc1 (stereo not drawn) the results were PG9 binder -2.1 and Rev-erbA mod 11.9.
For COC(=O)c1ccc(CSc2nc3ccc(Cl)cc3[nH]2)o1 the results were VLA-4 inh -2.1, Exocytosis inh -2.6, PG9 binder -2.2, Rev-erbA mod -3.2 and ABCB6 inh 2 92.0.
For Cc1cccc(/C=C2\Sc3ccc(C(=O)N4CCC(C)CC4)cc3N(C)C2=O)c1 the results were VLA-4 inh 16.0, Exocytosis inh 0.6, PG9 binder -0.6, Rev-erbA mod 2.1, ABCB6 inh 2 13.0* and ABCB6 inh CP1 102.0.
Cc1ccc(C(=O)Cc2ccccc2)c(O)c1 was read as Exocytosis inh -16.8, PG9 binder -1.9, Rev-erbA mod 0.8 and ABCB6 inh 2 102.0.
For O=C(Nc1ccc(NC(=O)C2CC2)nc1)c1cccnc1 the results were VLA-4 inh 2.1, Exocytosis inh -0.1, PG9 binder -3.7, Rev-erbA mod 4.1, ABCB6 inh 2 68.0* and ABCB6 inh CP1 102.0.
`S=c1[nH]nc(-c2ccccc2)o1` gave VLA-4 inh 24.1, Exocytosis inh -2.0, PG9 binder 6.7, Rev-erbA mod -1.9 and ABCB6 inh 2 94.0.
`O=C(CN1c2cccc3cccc(c23)S1(=O)=O)NCc1ccccc1Cl` gave Exocytosis inh -4.8, PG9 binder 0.3, Rev-erbA mod -2.1, ABCB6 inh 2 74.0* and ABCB6 inh CP1 103.0.
Screening COc1ccc(C(=O)NCC(C)NC(=O)c2ccc(OC)cc2)cc1 (stereo not drawn) returned VLA-4 inh 3.8, Exocytosis inh 52.6, PG9 binder 0.2, Rev-erbA mod 2.8 and ABCB6 inh 2 100.0.
Screening COC(=O)C1C(=O)C2=C(CC1C)NC(C)=C(C(=O)OC(C)C)C2c1ccc(OC)c(O)c1 (stereo not drawn) returned VLA-4 inh -4.7, Exocytosis inh -1.3, PG9 binder 3.5, Rev-erbA mod 2.9, ABCB6 inh 2 73.0* and ABCB6 inh CP1 101.0.
`CCOc1ccc(C(=O)N[C@H](C(=O)Nc2ccc(OC)c(S(=O)(=O)N3CCOCC3)c2)C(C)C)cc1` gave VLA-4 inh -0.6, Exocytosis inh -4.0, PG9 binder 0.3, Rev-erbA mod 0.4, ABCB6 inh 2 73.0* and ABCB6 inh CP1 99.0.
`O=C1N[C@@H](Cc2ccccc2)C(=O)N1CCN1CCOCC1` gave VLA-4 inh 10.6, Exocytosis inh -0.8, PG9 binder 0.7, Rev-erbA mod 1.1, ABCB6 inh 2 48.0* and ABCB6 inh CP1 97.0.
For O=C(O)C1CCN(S(=O)(=O)c2ccc(Cl)s2)CC1 the results were VLA-4 inh 14.6, Exocytosis inh 1.0, PG9 binder -1.9, Rev-erbA mod 1.0, ABCB6 inh 2 94.0 and ABCB6 inh CP1 97.0.
For CC1(C)CC(=O)C(C2C3=C(CC(C)(C)CC3=O)Oc3ccc4ccccc4c32)C(=O)C1 (stereo not drawn) the results were VLA-4 inh -11.6, Exocytosis inh -2.1, PG9 binder -2.7, Rev-erbA mod 0.5, ABCB6 inh 2 74.0* and ABCB6 inh CP1 102.0.
COc1ccc(OC)c(C(C)NC(=O)Nc2ccccc2)c1 (stereo not drawn) was read as VLA-4 inh -1.3, Exocytosis inh -0.8, PG9 binder -0.5, Rev-erbA mod 3.4, ABCB6 inh 2 72.0* and ABCB6 inh CP1 101.0.
CCOc1ccc(NC(=O)Cn2cc(C(=O)CC)c3ccccc32)cc1 was read as VLA-4 inh 5.6, Exocytosis inh -4.4 and ABCB6 inh 2 99.0.
COC(=O)N1C[C@H](Oc2ncccn2)[C@H]2C[C@@H]1c1ccccc1O2 was read as PG9 binder 0.1 and Rev-erbA mod 1.4.
Screening CCOC(=O)N1CCN(C(=O)C[C@H]2C[C@@]3(C(=O)OC)C(=C[C@H](C(C)(C)C)O[C@@H]3C)N(CCc3ccc(OC)c(OC)c3)C2=O)CC1 returned Rev-erbA mod 0.2.
For CC(=O)N1CCCc2cc(S(=O)(=O)N3CCCC(C(=O)N4CCN(c5ccccc5)CC4)C3)ccc21 (stereo not drawn) the results were VLA-4 inh 1.6, Exocytosis inh -0.3, PG9 binder 1.3, Rev-erbA mod -2.6 and ABCB6 inh 2 94.0.
Screening COc1ccc(-n2c(Cc3cccs3)nnc2SCC(=O)Nc2ccc(OCc3ccccc3)cc2)cc1 returned Rev-erbA mod 3.1.
